ChEMBL document CHEMBL3988442, “University of Dundee, Small-Polar-MMV Screening Library” (2021)
The campaign covered roughly 48,000 compounds. About 13,000 (27%) showed an effect of 50% or more. Some of the results follow.

system: Wolbachia pipientis; assay: Anti-Wolbachia Cell-Based Screen; type: functional; parameters: scale not given: in the data most compounds retested in dose-response had high values; conditions: 5 µM

Row | Compound | Percent Effect
1 | COCCN1C(=O)[C@H]2CC[C@@H]1CN(C(=O)Cc1ccc(O)c(Cl)c1)C2 | 12.68%
2 | CN(Cc1ccc(C#N)cc1)Cc1noc(C(C)(C)C)n1 | 1.419%
3 | COCCC1COC2(CCN(C(C)=O)CC2)C1 (stereo not drawn) | -6.336%
4 | Cc1noc(C)c1CN1CCn2c(CN3CCN(C)CC3)cnc2C1.O=C(O)C(F)(F)F.O=C(O)C(F)(F)F.O=C(O)C(F)(F)F | -4.762%
5 | OC1(CN2CCOC(CNc3cccnn3)C2)CCCCC1 (stereo not drawn) | 90.58%
6 | CCCc1nc(CN2CCN(Cc3noc(CCC)n3)CC2)no1 | 0.9498%
7 | c1ccc(C2CCCN2C2CSCCSC2)nc1 (stereo not drawn) | 20.29%
8 | O=C(NCCCN1CCc2ccccc2C1)c1cccnc1O | 6.847%
9 | O=C(c1cn(CC(=O)N2CCCCCC2)c2ccccc12)C1CC1 | -6.817%
10 | Cc1cnn(CCC(=O)NCc2ccc(N(C)C)c(C)c2)c1 | 4.786%
11 | Cc1ccnc(C(=O)N2C[C@@H]3CN(S(C)(=O)=O)CCO[C@@H]3C2)c1.O=C(O)C(F)(F)F | -16.56%
12 | Cc1cc(C)nc(N(C)CCn2ccnc2C)n1 | 70.85%
13 | CCC(=O)N1CCc2onc(CNS(C)(=O)=O)c2C1 | 86.89%
14 | COc1ccc(CCN2CCc3c(nc(C4CC4)n3C)C2)cc1 | -1.016%
15 | COc1c(-c2ccc(O)cc2)oc2cc(O)cc(O)c2c1=O [ISOKAEMPFERIDE] | 3.468%
16 | Cc1cc(C)cc(C(=O)NCc2ncnn2C)c1 | -13.46%
17 | Cc1c[nH]nc1C1CN(c2cnccn2)CCO1 (stereo not drawn) | 155.2%
18 | O=C(C[C@H]1[C@H]2CN(Cc3ccsc3)C[C@@H]12)N1CCCC1.O=C(O)C(F)(F)F | -30.77%
19 | Cc1cc(-n2cnnn2)n2ncnc2n1 | 118.9%
20 | O=C(c1ccc2[nH]nnc2c1)N1C[C@H](O)[C@]2(CCCO2)C1 | 107.9%
21 | CCOC(=O)[C@H]1[C@@H](O)C(=O)N(C)C12CCN(C(=O)C(CC)CC)CC2 | 87.69%
22 | Cc1cnn(CCC(=O)N2CCCC(c3noc(C)n3)C2)c1 (stereo not drawn) | 105%
23 | CO[C@@H]1CC[C@@H](N(C)C(=O)c2cn3cc(C)ccc3n2)[C@H]1O | 56.83%
24 | CC(=O)c1c(C)nn(CC(=O)N2Cc3cnc(CC(C)C)nc3C2)c1C | -0.1145%
25 | Cc1cc(C)n(C2CCCN(C(=O)CCCNc3ncccn3)C2)n1 (stereo not drawn) | 16.33%
26 | CC(C)c1cc(C(=O)N2CCN(c3ccc(F)c(Cl)c3)CC2)n(C)n1 | -4.845%

Row | Compound | Percent Effect
27 | CC(C)Cn1cnc2ccc(NC(=O)CCCn3cccn3)cc2c1=O | 102.5%
28 | Cn1cc(C(=O)N2CC[C@@]3(O)CCN(C4CCCCC4)C[C@H]3C2)cn1 | -10.98%
29 | COCCS(=O)(=O)NCc1ccc(N(C)C)c(C)c1 | 78.12%
30 | Cc1occc1C(=O)N1CCC2(CC1)CN(Cc1nccs1)CCO2.O=C(O)C(F)(F)F | -1.97%
31 | CN(CC1(O)CCN(c2ccnc3ccncc23)CC1)C(=O)CCN | 110.4%
32 | Cn1nc2c(cc1=O)CN(Cc1coc(-c3cccs3)n1)CC2 | 1.365%
33 | CCOC(=O)[C@H]1[C@@H](O)C(=O)N(C)C12CCN(C(=O)c1ccccc1)CC2 | 113.3%
34 | O=C(Nc1cccnc1)C1Cc2nc(-c3ccsc3)sc2N1CC1CC1.O=C(O)C(F)(F)F (stereo not drawn) | 52.78%
35 | CC(CNC(=O)c1cccnc1Oc1cccnc1)N(C)C (stereo not drawn) | -15.37%
36 | COc1c(C2CCCN2CC(=O)Nc2cc(C)no2)c(C)nn1C (stereo not drawn) | -8.496%
37 | CC(C)NC(=O)CNC(=O)OC(C)(C)C | -14.72%
38 | Cc1cc(CN(C)Cc2ncc(-c3ccccc3)o2)no1 | 85.66%
39 | Cn1c(-c2ccccc2Cl)nc2cc(C(=O)NCCOCCO)cnc21 | -3.34%
40 | CCOc1ncccc1CNCc1c(C)nn(C)c1N(C)C | 97%
41 | COc1cc(CNC(=O)Nc2nncs2)ccc1O | -8.608%
42 | Cc1nn(C)c(Cl)c1C1CCCN1C(=O)c1csnn1 (stereo not drawn) | 106%
43 | O=C1CCN(C(=O)C2(c3ccc(F)cc3)CCCC2)CCN1 | -16.8%
44 | O=C(COC[C@@]12CCC[C@@H]1CN(C1CCC1)C2)N1CCCC1.O=C(O)C(F)(F)F | 106.1%
45 | CCCN1CCCn2nc(CNC(=O)C3CCOC3)cc2C1 (stereo not drawn) | -8.283%
46 | COC(=O)c1ccc(CNCc2ccn(C)n2)cc1 | 138.6%
47 | Cc1nc(CN2CCc3nc(NC(C)C)nc(C)c3C2)cs1 | 12.48%
48 | CC(=O)Nc1nc(C(=O)Nc2ccc(N3CCCCC3)nc2)cs1 | 7.498%
49 | c1ccc(C(CC2CN(Cc3c[nH]cn3)CCO2)c2ccccc2)cc1 (stereo not drawn) | 106.4%
50 | COc1c(NS(=O)(=O)c2ccc(C)c(C)c2)c(C)nn1C | -13.12%
51 | C1CC(NCc2nnc(C3CC3)o2)CN(Cc2noc(C3CC3)n2)C1 (stereo not drawn) | 132.9%
52 | Cc1nc(C2CCCN(C(=O)CCCn3ccnc3C)C2)no1 (stereo not drawn) | -5.463%

Row | Compound | Percent Effect
53 | Cc1nn(C)c(C)c1CCC(=O)N1CCCC1Cn1cccn1 (stereo not drawn) | 11.22%
54 | Cn1cc(-c2ncnc3c2CCN(C(=O)N2CCOCC2)CC3)cn1 | -0.924%
55 | CCc1nnc2n1CCN(C(=O)c1csc(-c3cnn(C)c3)n1)C2 | -10.57%
56 | COc1ccccc1OCCCc1cncc(C(N)=O)c1 | -13.5%
57 | NC(=O)CN1CCCN(C(=O)c2ccc(SC(F)F)cc2)CC1 | 104.9%
58 | COC(=O)NCCCC(=O)NC1(c2cccc(Cl)c2)CC1 | -10.63%
59 | CCc1noc(CN(C)C(=O)C2COc3ccccc3C2)n1 (stereo not drawn) | 19.12%
60 | Cc1ccc(C(=O)Nc2cc(F)ccc2OCC2CCCO2)cn1 (stereo not drawn) | -10.64%
61 | CCOC(=O)N1CCCn2nc(C(=O)NCCN(C)C)cc2C1 | -7.985%
62 | Cn1ccnc1C1CCN(S(=O)(=O)c2ccc3oc(=O)[nH]c3c2)CC1 | -28.87%
63 | Cn1ncnc1CNC1CCCc2cc(F)ccc21 (stereo not drawn) | -3.531%
64 | CC(C)n1cc(C(=O)N2CCC(n3cc(C(C)(C)C)nn3)CC2)cn1 | 5.915%
65 | CCNC(=O)N1CCC(Nc2nccc(NCC)n2)CC1 | -9.692%
66 | O=S(=O)(c1ccccc1Cl)N1CCCC(c2ncc[nH]2)C1 (stereo not drawn) | -0.103%
67 | COc1ccc(C2(c3nc(-c4cccnc4)no3)CCOCC2)cc1 | -4.756%
68 | O=S(=O)(c1ccc2c(c1)OCCO2)N1CCC(OCc2ccccn2)C1 (stereo not drawn) | -6.121%
69 | Cc1nc(-c2ccccc2C)n(CC(=O)NC2CCCC2)n1 | 83.22%
70 | CNC(=O)C(C)(C)N1CCC[C@H]1C(=O)NCCN1CCOCC1 | 8.557%
71 | CCCS(=O)(=O)N1CCC2(CCCC(=O)N2C)CC1 | -27.87%
72 | CCOC(=O)c1nc(CN2CCN(C(=O)NC3CCCCC3)CC2)cs1 | 0.1108%
73 | COCCN1CCOCC2(CCCN(Cc3ccc(C)o3)C2)C1.O=C(O)C(F)(F)F.O=C(O)C(F)(F)F (stereo not drawn) | 4.497%
74 | CN(C)C1CCN(C(=O)c2cccc(S(=O)(=O)NCC3(C)COC3)c2)C1 (stereo not drawn) | 24.95%
75 | CC(C)CN1C(=O)CO[C@@H]2CN(C(=O)N3CCOCC3)C[C@H]21 | -11.7%
76 | COC(=O)c1cccc(CNC(=O)CCC(F)(F)F)c1 | -15.88%
77 | O=C(c1cccnc1)N1CCc2c(COCC3CC3)cncc2C1 | 11.19%
78 | CCN(C(c1ccc(OC)cc1)c1cccnc1)S(C)(=O)=O (stereo not drawn) | 3.822%

Row | Compound | Percent Effect
79 | CCOC(=O)C1CN(CC2CC2)Cc2ncn(CC)c21.O=C(O)C(F)(F)F (stereo not drawn) | 1.772%
80 | COC(=O)C(C)N(Cc1cc(C)on1)C1CC1 (stereo not drawn) | -2.266%
81 | COc1ccccc1Oc1ncccc1CNC(=O)[C@@H](N)CCO | -18.01%
82 | COc1ccccc1N1CCC(CNCc2ccc(C#N)cc2)C1 (stereo not drawn) | 109.5%
83 | Cc1cnn(C2CN(CC(=O)NCCc3ccccc3)C2)c1 | -5.59%
84 | COC(=O)N1CCc2ccccc2C1C(=O)NCc1nc(C)no1 (stereo not drawn) | 2.573%
85 | CC(C)C(Sc1nncn1C1CC1)C(=O)NCc1cccnc1 (stereo not drawn) | 102%
86 | CCc1nnsc1C(=O)NCCC1CCCN(C(C)C)C1 (stereo not drawn) | 8.592%
87 | COCC(=O)N1CCCC2(CCN(c3ccccc3)C2=O)C1 (stereo not drawn) | -10.31%
88 | O=c1n(CC2COCCO2)nc(CC2CCNCC2)n1-c1ccccc1 (stereo not drawn) | 28.69%
89 | O[C@@H]1C[C@@H](c2nc(-c3ccccc3)no2)N(C2CCOCC2)C1 | -15.45%
90 | CSCC[C@H](N)C(=O)N1CC(Oc2ccccc2C)C1 | -5.947%
91 | COc1cc(NC(=O)c2ccccc2F)c(C(=O)N(C)C)cc1OC | -7.835%
92 | Cc1nnc2n1CCN(Cc1csc(-c3cnn(C)c3)n1)C2 | -23.78%
93 | Cn1ccnc1CN1CCC2(CC1)CC(N1CCCC1)c1ccccc12 (stereo not drawn) | 116.8%
94 | COCCN(C)Cc1ccc(OC)c(OC(F)F)c1 | -5.242%
95 | CCOC(=O)[C@H]1[C@@H](O)C(=O)N(C)C12CCN(C(=O)CC1CCCC1)CC2 | 108.5%
96 | CCOC(=O)N1CCN(c2nc(NCCO)c3ccccc3n2)CC1 | -13.13%
97 | CC1(C)Cc2nc(C(C)(C)C)ncc2C(NC(=O)CN)C1 (stereo not drawn) | 108.4%
98 | O=C1CCCc2cc(S(=O)(=O)NCc3ccccn3)ccc2N1 | -1.258%
99 | O=C(O)CSc1nnc(-c2ccn[nH]2)n1-c1ccccc1Cl | -20.89%
100 | Nc1cc(C(=O)N2CCC(Oc3cccc(C(F)(F)F)c3)CC2)ccn1 | 0.5907%
101 | CC1c2ncc(CNC(=O)C3CC3)n2CCN1CC1CCC1.O=C(O)C(F)(F)F (stereo not drawn) | 88.49%
102 | COCCNc1nc(-c2ccc(S(=O)(=O)N3CCCCCC3)cc2)cs1 | -3.577%
103 | N#Cc1ccc(N2CCN(c3cnccn3)CC2)cc1C(F)(F)F | -11.21%
